The results in this text go back to PubChem BioAssay (EPA / NIEHS).

In general, AC50 refers to the concentration giving half of the maximal activity seen.

Several values for one entry are separate records, joined by “and”; a condition that tells them apart may be missing. Equal values may be shown once. Some structures have more than one record in an assay (separate samples or runs), and their calls can disagree. Activity calls are given as the source filed them. How the source made its calls: active means hit-call score of the fitted dose curve at least 0.9, where 1 is the maximum; inactive means score below 0.9.

Test [1] can be described thus: ATG_GLI_CIS: Attagene CIS-FACTORIAL HepG2 Assay for human Zinc Finger Protein GLI1 (AID 2282945). Conditions: HepG2, Attagene cis-factorial reporter mRNA, GLI element; actives raise or lower the signal. An outline of the steps: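 Bidirectional curve fits relative to DMSO, using reporter mRNA levels from RT-PCR plus capillary electrophoresis. Cells were HepG2 transiently carrying cis-regulated reporter constructs, harvested 24 h after dosing.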

Test [2] addresses Bile acid receptor (Homo sapiens) (UniProt Q96RI1). Nature of the test: ATG_IR1_CIS: Attagene CIS-FACTORIAL HepG2 Assay for human Nuclear Receptor Subfamily 1 Group H Member 4 (NR1H4), IR1 submotif (AID 2282946). Conditions: IR1 reporter transcription, actives raise or lower the signal. The method in brief:
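HepG2 cells transiently transfected with multiplexed cis-element reporter units read endogenous transcription factor activity. After 24 h compound exposure, reporter mRNA was quantified by RT-PCR, fluorescent labelling, HpaI digestion and capillary electrophoresis; bidirectional fitting versus DMSO baseline.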

The nature of test [3]: ATG_GRE_CIS: Attagene CIS-FACTORIAL HepG2 Assay for human Glucocorticoid Response Elements (GRE) (AID 2282947). Conditions: HepG2 GRE cis-reporter, Attagene multiplex mRNA; actives raise or lower the signal. The method in brief:
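Multiplexed cis-reporter mRNA induction, HepG2, 24 h post-dose. RT-PCR, FAM-labelled, HpaI-digested amplicons by CE. Bidirectional fit vs DMSO.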

The nature of test [4]: ATG_ISRE_CIS: Attagene CIS-FACTORIAL HepG2 Assay for human Interferon Regulatory Factor 1 (IRF1) binding to an Interferon-Stimulated Response Element (ISRE) (AID 2282948). The following applies: HepG2 ISRE cis-reporter (Attagene), mRNA transcription readout; actives raise or lower the signal. An outline of the steps: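 Endogenous transcription factor activity read as reporter transcript abundance via RT-PCR and capillary electrophoresis. HepG2 cells transiently transfected, 24 h chemical exposure. Gain or loss fitted against DMSO baseline.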

Test [5] in a line: ATG_M_32_CIS: Attagene CIS-FACTORIAL HepG2 Assay for M32 Transcription Factor (Internal Marker) (AID 2282949).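 Further: background control marker of the multiplexed CIS panel rather than a real target.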 The following applies: HepG2 Attagene cis-factorial M32 reporter, mRNA; actives raise or lower the signal. The method in brief: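 Using DMSO as baseline, bidirectional curve fits were applied to reporter mRNA signals. These came from transiently transfected HepG2 cells exposed for 24 h, with RNA analysed by RT-PCR, FAM primer extension, HpaI digestion and CE.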

Test [6] is described as follows: ATG_M_06_CIS: Attagene CIS-FACTORIAL HepG2 Assay for M06 Transcription Factor (Internal Marker) (AID 2282950). Conditions: HepG2 Attagene CIS-FACTORIAL M06 internal marker reporter; actives raise or lower the signal. An outline of the steps:
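One of many multiplexed endpoints: HepG2 reporter mRNA after 24 h dosing, detected by RT-PCR and capillary electrophoresis fluorescence; gain or loss of signal analysed against DMSO.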

The target of test [7] is Hypoxia-inducible factor 1-alpha (Homo sapiens) (UniProt Q16665). Nature of the test: ATG_HIF1a_CIS: Attagene CIS-FACTORIAL HepG2 Assay for human Hypoxia Inducible Factor 1 (HIF1A) (AID 2282951). The following applies: HepG2 Attagene cis-factorial HIF1a reporter transcription; actives raise or lower the signal. The method in brief:
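After 24 h chemical exposure of reporter-transfected HepG2 cells, reporter cDNA was PCR-amplified, labelled by 6-FAM primer extension (2 min 95 C, 20 s 68 C, 10 min 72 C), HpaI-cut (2 h, 37 C) and analysed by CE.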

Test [8] addresses Hepatocyte nuclear factor 6 (Homo sapiens) (UniProt Q9UBC0). Description: ATG_HNF6_CIS: Attagene CIS-FACTORIAL HepG2 Assay for human Hepatocyte Nuclear Factor 6 (HNF6) (AID 2282952). Conditions: HepG2 Attagene cis-factorial HNF6 reporter transcription; actives raise or lower the signal. An outline of the steps: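 Using cis-element reporters in HepG2 liver cells, the assay tracks endogenous factor-driven transcription 24 h post-dosing. Signal comes from 6-FAM-labelled, HpaI-digested RT-PCR fragments, with gain or loss scored against DMSO.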

For test [9], the target named is Heat shock factor protein 1 (Homo sapiens) (UniProt Q00613). Nature of the test: ATG_HSE_CIS: Attagene CIS-FACTORIAL HepG2 Assay for human Heat Shock Transcription Factor 1 (HSE) (AID 2282953). Conditions: HepG2 HSE cis-reporter, Attagene RNA transcription; actives raise or lower the signal. The method in brief: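 Using HepG2 with transfected cis-driven reporter constructs, compound effects on endogenous factor activity are scored as reporter mRNA change at 24 h. Detection: RT-PCR, HpaI digestion, capillary electrophoresis; bidirectional fitting to DMSO.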
Heat shock factor protein 1 (Homo sapiens), sequence (Q00613 whole entry, looked up): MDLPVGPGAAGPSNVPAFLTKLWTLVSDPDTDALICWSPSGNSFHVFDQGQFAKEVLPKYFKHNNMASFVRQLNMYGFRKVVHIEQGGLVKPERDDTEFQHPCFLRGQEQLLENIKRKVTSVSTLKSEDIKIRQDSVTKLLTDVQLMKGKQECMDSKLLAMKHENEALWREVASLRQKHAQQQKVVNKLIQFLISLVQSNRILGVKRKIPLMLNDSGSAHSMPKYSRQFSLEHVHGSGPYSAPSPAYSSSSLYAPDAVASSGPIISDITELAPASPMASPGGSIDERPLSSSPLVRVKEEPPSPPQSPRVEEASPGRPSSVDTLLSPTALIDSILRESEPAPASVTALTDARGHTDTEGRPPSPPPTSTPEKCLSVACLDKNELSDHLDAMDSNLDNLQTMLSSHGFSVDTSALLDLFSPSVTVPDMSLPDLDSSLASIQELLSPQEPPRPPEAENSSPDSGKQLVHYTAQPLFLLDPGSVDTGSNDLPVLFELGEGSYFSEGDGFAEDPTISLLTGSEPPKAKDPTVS

A short description of test [10]: ATG_MRE_CIS: Attagene CIS-FACTORIAL HepG2 Assay for human Metal Responsive Element (MRE) (AID 2282954). Conditions: HepG2 MRE cis-reporter transcription, Attagene multiplex; actives raise or lower the signal. An outline of the steps: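 Multiplexed cis-reporter assay in human HepG2 liver cells, 24 h incubation with test chemical. Reporter transcripts measured by RT-PCR and capillary electrophoresis; values from bidirectional curve fitting versus DMSO.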

Test [11] is described as follows: ATG_PBREM_CIS: Attagene CIS-FACTORIAL HepG2 Assay for human Phenobarbital-responsive Enhancer Module (PBREM) (AID 2282955). Conditions: HepG2 PBREM cis-reporter, Attagene multiplexed transcription; actives raise or lower the signal. An outline of the steps:
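Measures endogenous factor action on a phenobarbital-responsive enhancer module. HepG2 transiently carrying cis reporters, 24 h treatment, mRNA read-out by RT-PCR plus capillary electrophoresis.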

Test [12] concerns the target Paired box protein Pax-6 (Homo sapiens) (UniProt P26367). Nature of the test: ATG_Pax6_CIS: Attagene CIS-FACTORIAL HepG2 Assay for human Paired Box 6 (PAX6) (AID 2282956). The following applies: HepG2 CIS-FACTORIAL PAX6 reporter transcription, RNA readout; actives raise or lower the signal. An outline of the steps:
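Read-out is reporter transcript level, measured by RT-PCR with fluorescent primer extension and capillary electrophoresis after 24 h dosing of transfected HepG2 cells. Activity in either direction fitted relative to DMSO control.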

A short description of test [13]: ATG_PXRE_CIS: Attagene CIS-FACTORIAL HepG2 Assay for human Pregnane X Receptor Element (PXRE) (AID 2282957). The following applies: HepG2 Attagene CIS-FACTORIAL PXRE reporter, mRNA; actives raise or lower the signal. An outline of the steps:
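Using HepG2 transfected with multiple reporter transcription units, endogenous factor-driven transcription was scored as reporter mRNA after 24 h exposure.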

A short description of test [14]: ATG_RORE_CIS: Attagene CIS-FACTORIAL HepG2 Assay for human RAR-related Orphan Receptor Element (RORE) (AID 2282959). Conditions: HepG2 Attagene cis-factorial RORE reporter, mRNA; actives raise or lower the signal. An outline of the steps: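 A 24-hour exposure of transfected HepG2 hepatoma cells precedes RNA isolation and reporter RT-PCR. Labeled products are digested with HpaI and resolved by capillary electrophoresis, with gain or loss of signal scored relative to DMSO.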

A short description of test [15]: ATG_Sox_CIS: Attagene CIS-FACTORIAL HepG2 Assay for human SRY-box transcription factor (SOX) (AID 2282960). The following applies: HepG2 Attagene cis-factorial SOX reporter, mRNA; actives raise or lower the signal. The method in brief:
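HepG2, cis reporter units, 24 h exposure. Reporter mRNA: RT-PCR → FAM labelling → HpaI → CE fluorescence. Bidirectional fit vs DMSO.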

For test [16], the target named is Transcription factor Sp1 (Homo sapiens) (UniProt P08047). Description: ATG_Sp1_CIS: Attagene CIS-FACTORIAL HepG2 Assay for human Specificity Protein 1 (Sp1) (AID 2282961). The following applies: HepG2 Sp1 cis-reporter transcription, actives raise or lower the signal. The method in brief: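 Liver-derived HepG2 cells, cis-element reporter library, 24 h treatment; RNA isolated, cDNA amplified with reporter-specific primers, FAM-labeled fragments sized on capillary analyzer. DMSO baseline, bidirectional curve fit.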
Transcription factor Sp1 (Homo sapiens), sequence (P08047 whole entry, looked up, the tested form may be a part): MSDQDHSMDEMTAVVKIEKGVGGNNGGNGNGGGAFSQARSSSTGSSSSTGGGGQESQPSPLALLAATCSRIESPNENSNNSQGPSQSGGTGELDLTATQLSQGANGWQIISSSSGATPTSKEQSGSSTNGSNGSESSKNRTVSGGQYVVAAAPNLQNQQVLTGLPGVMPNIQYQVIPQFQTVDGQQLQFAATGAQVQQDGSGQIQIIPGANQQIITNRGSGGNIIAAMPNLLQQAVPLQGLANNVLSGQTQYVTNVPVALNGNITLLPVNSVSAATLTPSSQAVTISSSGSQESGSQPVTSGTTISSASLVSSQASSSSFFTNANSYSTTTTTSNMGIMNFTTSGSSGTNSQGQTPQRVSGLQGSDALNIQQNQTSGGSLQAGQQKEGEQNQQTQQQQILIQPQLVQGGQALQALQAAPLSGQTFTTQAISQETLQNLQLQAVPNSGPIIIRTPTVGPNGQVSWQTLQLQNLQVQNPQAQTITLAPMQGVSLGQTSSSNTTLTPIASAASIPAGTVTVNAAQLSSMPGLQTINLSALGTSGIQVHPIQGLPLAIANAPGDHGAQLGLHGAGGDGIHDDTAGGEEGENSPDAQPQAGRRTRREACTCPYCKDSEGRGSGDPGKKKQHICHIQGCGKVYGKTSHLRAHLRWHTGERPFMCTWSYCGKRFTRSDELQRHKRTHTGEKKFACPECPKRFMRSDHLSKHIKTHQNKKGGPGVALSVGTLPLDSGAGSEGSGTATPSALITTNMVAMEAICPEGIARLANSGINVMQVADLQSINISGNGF

A short description of test [17]: ATG_SREBP_CIS: Attagene CIS-FACTORIAL HepG2 Assay for human Sterol Regulatory Element Binding (SREBP) (AID 2282962). Conditions: HepG2 Attagene cis-factorial SREBP reporter, mRNA; actives raise or lower the signal. The method in brief:
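Endogenous SREBP activity read as cis-element-driven reporter transcript in transiently transfected HepG2, 24 h post-dosing; quantified via RT-PCR plus capillary electrophoresis of fluorescent fragments. Gain or loss of signal fitted relative to DMSO baseline.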

For test [18], the target named is Signal transducer and activator of transcription 3 (Homo sapiens) (UniProt P40763). Nature of the test: ATG_STAT3_CIS: Attagene CIS-FACTORIAL HepG2 Assay for human Signal Transducer and Activator of Transcription 3 (STAT3) (AID 2282963). Conditions: HepG2, Attagene cis-factorial STAT3 reporter transcription; actives raise or lower the signal. An outline of the steps: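 Cis-factorial format: endogenous transcription factors in HepG2 drive transfected reporter units. After 24 h treatment, reporter RNA was reverse-transcribed, amplified, FAM-labelled and HpaI-digested before CE analysis; activity scored in both directions against DMSO.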
Signal transducer and activator of transcription 3 (Homo sapiens), sequence (P40763 whole entry, looked up): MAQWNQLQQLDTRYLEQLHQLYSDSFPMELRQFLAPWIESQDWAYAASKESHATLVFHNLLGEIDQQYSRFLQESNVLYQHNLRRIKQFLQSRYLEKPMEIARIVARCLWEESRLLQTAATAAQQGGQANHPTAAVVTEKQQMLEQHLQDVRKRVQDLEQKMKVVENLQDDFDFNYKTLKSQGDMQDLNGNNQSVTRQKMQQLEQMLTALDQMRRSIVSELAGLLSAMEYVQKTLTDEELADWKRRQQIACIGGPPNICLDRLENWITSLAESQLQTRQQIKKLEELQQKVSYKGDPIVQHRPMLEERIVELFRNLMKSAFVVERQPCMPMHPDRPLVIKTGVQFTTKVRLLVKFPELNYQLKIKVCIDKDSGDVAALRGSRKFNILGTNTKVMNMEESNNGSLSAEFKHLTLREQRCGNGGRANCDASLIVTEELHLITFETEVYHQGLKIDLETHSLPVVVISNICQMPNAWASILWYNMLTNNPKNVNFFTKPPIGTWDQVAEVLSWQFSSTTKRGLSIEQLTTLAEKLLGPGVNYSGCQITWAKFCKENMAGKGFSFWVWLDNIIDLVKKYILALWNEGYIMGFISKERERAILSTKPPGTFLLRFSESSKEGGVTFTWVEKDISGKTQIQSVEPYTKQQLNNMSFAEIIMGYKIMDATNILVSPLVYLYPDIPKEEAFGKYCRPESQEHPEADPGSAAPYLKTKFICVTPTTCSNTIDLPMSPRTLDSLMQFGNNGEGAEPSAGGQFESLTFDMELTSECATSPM

Test [19] in a line: ATG_TA_CIS: Attagene CIS-FACTORIAL HepG2 Assay for human TA Basal Promoter (AID 2282964). Conditions: HepG2 Attagene CIS-factorial TA basal promoter reporter; actives raise or lower the signal. An outline of the steps: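 Transient MRTU transfection of HepG2 preceded 24 h compound exposure. Reporter mRNA levels were then read by RT-PCR with capillary electrophoresis, and this background-control endpoint was fitted bidirectionally to DMSO.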

Test [20] in a line: ATG_PPRE_CIS: Attagene CIS-FACTORIAL HepG2 Assay for human Peroxisome Proliferator-activated Response Element (PPRE) (AID 2282958). Conditions: HepG2 PPRE cis-element reporter, Attagene transcription factor profiling; actives raise or lower the signal. The method in brief:
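PPRE activity in HepG2: transient cis-reporter transfection, 24 h compound incubation, reporter mRNA by RT-PCR and CE fluorescence; gain/loss fitted against DMSO.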

Bile acid receptor (Homo sapiens), sequence (Q96RI1 whole entry, looked up): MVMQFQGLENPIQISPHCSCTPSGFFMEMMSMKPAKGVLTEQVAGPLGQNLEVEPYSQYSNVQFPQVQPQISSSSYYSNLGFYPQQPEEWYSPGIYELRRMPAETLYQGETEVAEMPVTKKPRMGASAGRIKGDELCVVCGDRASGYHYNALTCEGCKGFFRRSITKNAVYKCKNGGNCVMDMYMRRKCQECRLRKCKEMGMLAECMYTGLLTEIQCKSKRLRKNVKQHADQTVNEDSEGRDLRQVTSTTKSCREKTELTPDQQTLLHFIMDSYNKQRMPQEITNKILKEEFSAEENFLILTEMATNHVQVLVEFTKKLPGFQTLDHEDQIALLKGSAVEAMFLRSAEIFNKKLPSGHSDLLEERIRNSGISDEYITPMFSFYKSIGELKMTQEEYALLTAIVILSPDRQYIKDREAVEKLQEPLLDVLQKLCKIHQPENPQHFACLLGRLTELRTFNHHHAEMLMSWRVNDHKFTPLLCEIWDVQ
Paired box protein Pax-6 (Homo sapiens), sequence (P26367 whole entry, looked up): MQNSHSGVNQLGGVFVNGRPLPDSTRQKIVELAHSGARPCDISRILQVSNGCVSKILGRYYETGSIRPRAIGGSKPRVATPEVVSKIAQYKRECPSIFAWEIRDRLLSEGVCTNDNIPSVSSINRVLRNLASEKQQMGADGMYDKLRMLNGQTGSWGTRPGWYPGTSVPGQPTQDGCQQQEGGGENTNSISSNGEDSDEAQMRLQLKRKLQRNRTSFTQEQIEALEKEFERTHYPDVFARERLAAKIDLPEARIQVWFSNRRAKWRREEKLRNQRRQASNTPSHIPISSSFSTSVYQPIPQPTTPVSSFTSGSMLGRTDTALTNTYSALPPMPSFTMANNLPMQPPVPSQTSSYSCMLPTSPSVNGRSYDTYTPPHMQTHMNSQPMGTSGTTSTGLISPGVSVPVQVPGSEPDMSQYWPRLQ
Hypoxia-inducible factor 1-alpha (Homo sapiens), sequence (Q16665 whole entry, looked up): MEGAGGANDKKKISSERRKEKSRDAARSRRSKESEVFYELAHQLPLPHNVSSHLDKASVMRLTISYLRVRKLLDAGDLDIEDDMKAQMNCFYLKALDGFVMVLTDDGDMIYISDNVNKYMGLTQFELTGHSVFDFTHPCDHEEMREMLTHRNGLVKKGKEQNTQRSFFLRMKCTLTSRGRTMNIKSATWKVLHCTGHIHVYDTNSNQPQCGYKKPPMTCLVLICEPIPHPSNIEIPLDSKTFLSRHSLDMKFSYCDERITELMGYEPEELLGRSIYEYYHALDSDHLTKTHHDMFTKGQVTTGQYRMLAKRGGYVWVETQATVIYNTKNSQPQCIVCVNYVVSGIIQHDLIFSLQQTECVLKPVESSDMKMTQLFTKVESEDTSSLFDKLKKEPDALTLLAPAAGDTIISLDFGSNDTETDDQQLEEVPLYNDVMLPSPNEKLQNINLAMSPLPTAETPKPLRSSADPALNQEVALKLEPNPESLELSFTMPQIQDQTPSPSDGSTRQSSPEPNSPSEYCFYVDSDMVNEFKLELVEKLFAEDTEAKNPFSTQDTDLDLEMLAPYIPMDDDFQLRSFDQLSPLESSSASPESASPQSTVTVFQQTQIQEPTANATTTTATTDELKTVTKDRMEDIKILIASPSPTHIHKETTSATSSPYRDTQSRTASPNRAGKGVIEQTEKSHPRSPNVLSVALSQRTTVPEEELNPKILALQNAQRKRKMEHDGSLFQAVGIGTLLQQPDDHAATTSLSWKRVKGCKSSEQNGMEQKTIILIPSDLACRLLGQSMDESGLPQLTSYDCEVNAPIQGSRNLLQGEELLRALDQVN
Hepatocyte nuclear factor 6 (Homo sapiens), sequence (Q9UBC0 whole entry, looked up, the tested form may be a part): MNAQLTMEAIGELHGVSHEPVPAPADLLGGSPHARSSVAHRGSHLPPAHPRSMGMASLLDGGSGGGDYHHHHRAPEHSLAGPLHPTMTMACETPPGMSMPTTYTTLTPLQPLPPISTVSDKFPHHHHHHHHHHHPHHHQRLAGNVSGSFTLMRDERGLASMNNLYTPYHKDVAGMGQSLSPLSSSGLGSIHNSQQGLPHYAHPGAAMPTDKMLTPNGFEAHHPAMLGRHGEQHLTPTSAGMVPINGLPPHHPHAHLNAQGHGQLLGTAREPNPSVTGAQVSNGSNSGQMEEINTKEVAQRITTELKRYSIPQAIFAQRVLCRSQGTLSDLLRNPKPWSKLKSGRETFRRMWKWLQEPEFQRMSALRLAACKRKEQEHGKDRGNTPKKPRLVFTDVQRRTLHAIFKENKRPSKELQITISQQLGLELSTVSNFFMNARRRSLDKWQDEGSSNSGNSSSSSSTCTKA

For `Cc1cc(CCN2CCN(c3nsc4ccccc34)CC2)cc2c1NC(=O)CC2(C)C`, the compound was classed as inactive in test [1], in [2], in [3], in test [5], in test [6] and in [7]. Further, the compound was classed as inactive in test [8], in test [9], in test [12], in test [15], in test [17] and in [18]. In addition, in test [19], the compound was classed as inactive. Besides, the AC50 in [4] is 8.79 µM (active); in test [10], 13.3 µM (active); in test [11], 6.35 µM (active); in test [13], 1.16 µM (active); in test [14] it was 6.32 µM (active); in [16], 14.7 µM (active).

With `NCC(F)(F)C(F)(F)C(F)(F)C(F)(F)C(F)(F)C(F)(F)C(F)(F)F`, the result in test [1], in test [2], in test [3], in [4], in test [5] and in test [6] was inactive. Besides, the compound was classed as inactive in [7], in [8], in [9], in test [10], in test [11] and in test [12]. Moreover, the compound was classed as inactive in test [13], in test [20], in test [14], in test [15], in test [16] and in test [17]. Further, the compound was classed as inactive in [18] and in [19].

For the compound `CC(C)(C)c1cc(C(C)(C)C)c(O)c(C(C)(C)C)c1`, the call in test [1], in test [3], in test [4], in test [5], in [7] and in test [8] was inactive. In addition, the outcome in test [9], in [11], in test [12], in [14], in [15] and in [16] was inactive. Besides, the compound was called inactive in test [17], in [18] and in test [19]. The AC50 in test [2] was 698 nM (active) and 2.29 µM (active); in test [4], 138 µM (active); in test [7] it was 100 µM (active); in test [10], 100 µM (active) and 36.8 µM (active); in [13], 3.08 µM (active) and 6.33 µM (active); in [20] it was 416 nM (active) and 8.82 µM (active). Also, the AC50 is 80.6 µM (active) in test [16] and 11.7 µM (active) in test [17].
